Data on 94 molecules can be found in PubChem BioAssay AID588850 (Sanford-Burnham Center for Chemical Genomics, 2011).

Structures are written as SMILES. The whole screen tested about 360,000 compounds, of which about 3,100 (0.86%) were called active.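 The calls were made as follows: active = at least 50% inhibition at 5 µM, scaled per plate between neutral and stimulator controls; inactive = the rest.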 The entries come from a sample that favours actives as a whole.

A short description of this experiment: inhibitors of PAF-induced NF-kB signaling, primary screen, cell-based, GFP fluorescence, uHTS (AID 588850).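 Also: PAF is a Pseudomonas aeruginosa culture filtrate used as stimulus; plate controls were PAF-stimulated DMSO wells for no effect and unstimulated DMSO wells for full effect.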 The following applies: KKLEB NF-kB-GFP reporter, GFP fluorescence overnight, at 5 µM, active compounds read high.
As usually defined, the inhibition is the change of the read-out against control, counted positive when it falls. With `COc1ccc(N(C)C(=O)CCS(=O)(=O)c2cccc3nsnc23)cc1`, the inhibition is -4% (inactive).
Turning to `COc1ccccc1/C=C/C=N/n1c(-c2ccc(Cl)cc2Cl)n[nH]c1=S`, the inhibition is 1.4% (inactive).
On to `CCCC(C(=O)NC1CCCC1)N(C(=O)Cn1nnc(-c2ccc(C)o2)n1)c1cccc(O)c1` (centres undefined), for which the inhibition is -12.5% (inactive).
The result for `Nc1ncnc2c1ncn2[C@@H]1O[C@H](C(=O)N2CCSC2)[C@@H](O)[C@H]1O` reads 4.9% (inactive); that for `CCc1ccc(N(CC)c2ncnc3nc[nH]c23)cc1`, 58.2% (active).
The result for `Cc1ccc(COc2ccc(/C=N/NC(=O)CN3CCCCC3)cc2)cc1` reads -24.1% (inactive); that for `Cc1cc(NS(=O)(=O)c2ccccc2)no1`, -1.3% (inactive).
The same measure for `CC(C)=CCN1CCN(CCCc2ccccc2)CC1CCO` (centres undefined): 1.3% (inactive).
In the case of `Oc1ccc(Br)cc1/C=N/Nc1ccccn1`, the inhibition was 107% (active).
The same measure for `O=C(COc1ccc([N+](=O)[O-])cc1)Nc1cccc(C(=O)Nc2ccccc2C(=O)O)c1`: -36% (inactive).
The same measure for `N#CCCn1ncc2ccccc21`: -11.2% (inactive); for `Cc1cc2nc(-c3ccc(Cl)cc3)c(Cc3cccc(F)c3)n2c(C)c1Br`: 17.5% (inactive).
With `Cc1cccc(NC(=O)CCN2CC(C)CC(C)C2)c1` (centres undefined), the inhibition was 1.5% (inactive).
The same measure for `O=C(CNC(=O)c1ccccc1)NCC(=O)OCc1ccc(Cl)cc1`: -4.1% (inactive).
Consider `COc1ccc(-c2cc(C3CCN(c4ncccc4[N+](=O)[O-])CC3)[nH]n2)cc1`, for which the inhibition is 18.1% (inactive).
The result for `CC[C@]1(O)CC2CN(CCc3c([nH]c4ccccc34)[C@@](C(=O)OC)(c3cc4c(cc3OC)N(C=O)[C@H]3[C@@](O)(C(=O)OC)[C@H](OC(C)=O)[C@]5(CC)C=CCN6CC[C@]43[C@@H]65)C2)C1` (some centres undefined) reads 53.6% (active); that for `CCOC(=O)CSc1ccccn1`, -2.8% (inactive); that for `O=C(COc1ccc(-n2cnnn2)cc1)Nc1ccccc1Cl`, -3.5% (inactive).
Consider `COc1cccc(/C=N/Nc2cc(C)nc(-c3ccccc3O)n2)c1O`, for which the inhibition is 89.8% (active).
Regarding `Cc1cc(OCC(=O)N2CCN(c3ncccn3)CC2)ccc1Cl`, the inhibition is 1.3% (inactive).
The same measure for `O=S(=O)(c1cccc(C(F)(F)F)c1)N1c2ccccc2-n2cccc2C1c1cccnc1` (centres undefined): 13.5% (inactive).
The result for `Cc1ccc(N(CCC(=O)O)S(=O)(=O)c2cccc(C(F)(F)F)c2)cc1` reads 11% (inactive); that for `COc1ccc(NC(=O)/C(Cl)=C(/Cl)S(=O)Cc2ccc(C)cc2)cn1` (centres undefined), 90% (active).
As for `O=S(=O)(Nc1ccc(OC(F)(F)F)cc1)c1cccc2nonc12`, the inhibition is -3.9% (inactive).
The result for `O=C(Nc1ccncc1)c1c(F)cccc1F` reads 81.6% (active).
The result for `C=CCNC(=S)/N=c1/ccccn1Cc1ccccc1` reads -16.5% (inactive).
The same measure for `Cc1cc(NC(=O)CS(=O)(=O)c2cn(C)c3ccccc23)no1`: -0.5% (inactive).
On to `COc1ccc(NC(=S)SC)cc1OC`, for which the inhibition is 59.7% (active).
The result for `CC1=C(C)CC(C(=O)NNC(=O)c2ccccc2O)C(C(=O)O)C1` (centres undefined) reads -2.9% (inactive); that for `c1ccc(CNc2ncnc3[nH]ncc23)cc1`, 0.6% (inactive); that for `O=Cc1ccc(OCc2cn3ccccc3n2)cc1`, -22.3% (inactive).
The same measure for `Cc1cn(C2CC(O)C(CO)O2)c(=O)n(CCCc2ccccc2)c1=O` (centres undefined): 1.7% (inactive).
The result for `COc1ccc(NC(=O)c2sc(N3CCOCC3)nc2-c2ccccc2)c(OC)c1` reads 9.3% (inactive); that for `CC(Nc1ccc([N+](=O)[O-])cc1[N+](=O)[O-])c1ccccc1` (centres undefined), 4.8% (inactive).
As for `C/C(=N\NS(=O)(=O)c1ccc(Cl)cc1)c1ccc(NC(=O)c2ccco2)cc1`, the inhibition was -14% (inactive).
The same measure for `Nc1c(-c2ccc(F)cc2)cnn1C1CCS(=O)(=O)C1` (centres undefined): -5.8% (inactive).
The result for `Cc1nnc(SCCCCSc2nnc(C)c(=O)[nH]2)[nH]c1=O` reads 6.2% (inactive).
As to `NC(=O)c1sc2nc3c(c(-c4ccccc4)c2c1N)CCC3`, the inhibition was 78.3% (active).
The same measure for `O=C(O)C1CCCN(CCC=C(c2ccccc2)c2ccccc2)C1` (centres undefined): 9.2% (inactive); for `COc1ccc(-c2cc(C(=O)N(C)Cc3ccc(OC)c(OC)c3OC)c3ccccc3n2)cc1OC`: 27% (inactive).
In the case of `CCOC(=O)C(C(=O)c1ccccc1)C(c1ccccc1)c1nccc2ccccc12` (centres undefined), the inhibition was 50.6% (active).
As for `C=CCNC(=O)c1ccc2c3n(nc2c1)-c1ccc(C)cc1CO3`, the inhibition is -75.6% (inactive).
The same measure for `COc1cc(OC)cc(C(=O)N[C@H](C(=O)NNC(=O)c2ccc(Br)cc2)C(C)C)c1`: -8.2% (inactive); for `CC1(C)O[C@@H]2CC3C4C[C@H](F)C5=CC(=O)C=CC5(C)C4C(O)CC3(C)[C@]2(C(=O)CO)O1` (some centres undefined): 71.8% (active).
The same measure for `CCOC(=O)CN1C(=O)C(O)(CC(=O)c2ccccn2)c2ccccc21` (centres undefined): 13% (inactive).
The same measure for `CCNC(=O)CC1C(=O)N(c2ccc(F)cc2)C(=O)N1Cc1cccs1` (centres undefined): -17.2% (inactive).
With `Cc1cccc(-n2ncc(Cl)c(Cl)c2=O)c1`, the inhibition was 85.5% (active).
The result for `CC(=O)c1c(OCC(=O)N(C)C2CCCCC2)ccc2c(C)cc(=O)oc12` reads -24.1% (inactive); that for `COc1ccc(C(N)c2csc(NC(=O)Nc3cccc(C(F)(F)F)c3)n2)cc1` (centres undefined), 24.7% (inactive).
As to `Cc1ccc(CNC(=O)c2ccc(CS(=O)Cc3cccc(Cl)c3)o2)cc1` (centres undefined), the inhibition was 1.3% (inactive).
The same measure for `CC1CCN(C(=O)c2ccccc2NC(=O)Cc2ccccc2)CC1`: 16.1% (inactive); for `c1ccc(C(=NNc2nc3ccccc3s2)c2ccccn2)cc1`: -25.7% (inactive); for `CSc1nnc(NC(=O)c2nc(S(=O)(=O)Cc3ccc(C)cc3)ncc2Cl)s1`: 104% (active).
The same measure for `Cc1ccc(C2CCN(C(=S)Nc3cccc(Cl)c3)C2)cc1` (centres undefined): 7.5% (inactive); for `O=C(NCc1nnc(SCC(=O)N2CCC(Cc3ccccc3)CC2)o1)c1ccco1`: 13.2% (inactive); for `COc1cccc(C(NC(C)=O)c2nc(-c3ccccc3OC)cs2)c1` (centres undefined): -4% (inactive).
The same measure for `Cc1nnc(NC(=O)CSc2nc(C3CCCCC3)nc3ccccc23)s1`: 22.6% (inactive); for `COCCN(C(=O)CCC(=O)Nc1nccs1)C(C(=O)NCCC(C)C)c1ccc(F)cc1` (centres undefined): -16.8% (inactive); for `CC(C)C[C@H]1CNC(=S)N1C[C@H]1CCCN1C[C@H](Cc1ccc(O)cc1)N1C[C@H](Cc2ccc(O)cc2)N(CC2CCCCC2)C1=S`: 65.6% (active).
Regarding `Cc1ccc([C@H]2C[C@H](O)[C@@H](n3cc(COC(=O)c4ccccc4)nn3)CN2C(=O)C2CCCCC2)cc1`, the inhibition was 1.3% (inactive).
The same measure for `CCN(Cc1ccccc1)C(=O)CCS(=O)(=O)c1ccc2c(c1)oc(=O)n2C`: -2.4% (inactive); for `CC(C(=O)N1CCOCC1)N1c2cccc3cccc(c23)S1(=O)=O` (centres undefined): 4.3% (inactive).
The result for `C=CCn1c(SCC(=O)c2ccc(Br)cc2)nnc1C(C)NC(=O)Cc1ccc(OC)cc1` (centres undefined) reads -6.2% (inactive).
Consider `COc1cccc(Cn2cc(/C=N/NC(=O)c3cc(O)cc(O)c3)c3ccccc32)c1`, for which the inhibition is 1.7% (inactive).
In the case of `Cc1ccc(-n2cc(CN(C)Cc3nccn3C)c(-c3cccc(C)c3)n2)cc1`, the inhibition is 28.4% (inactive).
The result for `O=C1/C(=C\c2ccc([N+](=O)[O-])cc2)CS(=O)(=O)C/C1=C/c1ccc([N+](=O)[O-])cc1` reads 98.2% (active).
The same measure for `CC(C)(C)OC(=O)NCCCCCC(=O)N/N=C/c1coc2ccccc2c1=O`: 4.1% (inactive); for `O=C(Nc1cccc([N+](=O)[O-])c1)N1CCc2ccccc2C1`: 21.9% (inactive); for `O=C(CSc1ccccc1)Nc1ccc(C(=O)Nc2cccc(O)c2)cc1`: -12.7% (inactive).
The result for `O=C(c1c(F)cccc1F)N1CCN(c2ncc(Br)cn2)CC1` reads -1.3% (inactive); that for `O=C(CSc1nc(C2CC2)nc2ccccc12)Nc1cccc(O)c1`, 50.1% (active); that for `CC[N+]1(CC)CC2=Cc3ccccc3CC2C1` (centres undefined), -4% (inactive).
Regarding `CS(=O)(=O)N(CC(=O)Nc1ccc(F)cc1F)c1cccc([N+](=O)[O-])c1`, the inhibition was 10.1% (inactive).
The same measure for `CC1(C(=O)NS(=O)(=O)c2ccccc2)CCN1C(=O)c1ccccc1` (centres undefined): -17.7% (inactive); for `Cc1ccc(Cc2c(-c3ccco3)nc3ccc(Cl)cn23)cc1`: 66.3% (active).
The result for `O=C(NNC(=O)c1ccc(-n2cncn2)c([N+](=O)[O-])c1)c1ccccc1` reads 14.4% (inactive); that for `O=c1c2c(ncn1Cc1ccccc1)nc1n2CCC1`, 1.3% (inactive); that for `O=C(/C=C/Sc1ncn[nH]1)c1ccc(Cl)cc1`, 42.7% (inactive).
In the case of `CCOP(=O)(OCC)C(Cc1ccccc1)N=C(c1ccccc1)c1ccccc1` (centres undefined), the inhibition is 2.4% (inactive).
The same measure for `O=C(Nc1ccc(Cl)cc1)c1csc([C@@H]2O[C@H](CO)[C@H](O)[C@H](O)[C@H]2O)n1`: 13% (inactive); for `Cc1ccc(C)c(NC(CC(=O)c2ccccc2)C(=O)OCC(=O)c2cccs2)c1` (centres undefined): -4.5% (inactive); for `O=C1C=CC(=O)N1c1ccc(N2CCCCC2)cc1`: 67% (active).
The result for `CCOc1ccc(C(C)=O)cc1CSc1nnc(-c2ccncc2)n1CCOC` reads -0.6% (inactive).
With `C[C@H]1Cn2cnc(C(=O)N[C@H](C)c3ccccc3)c2C(=O)N1`, the inhibition was -3.8% (inactive).
The same measure for `NC(=S)c1ccc(C(N)=S)o1`: 14.6% (inactive); for `COc1cc2c3c(c1)/C(=C1/SC(=S)NC1=O)C(=O)N3C(C)(C)C=C2C`: 50.7% (active); for `CCC12CN3CC(CC)(CN(C1)C31C(=O)N(C)c3ccc(C)cc31)C2=O` (centres undefined): 8.9% (inactive).
The same measure for `OC[C@@H]1CN(Cc2ccc(Cl)cc2)C[C@H](n2cnc3c(NCc4ccncc4)ncnc32)O1`: -7.1% (inactive).
The result for `O=C(O)Cc1ccc(NCc2ccccc2Cl)cc1` reads -14.4% (inactive).
As for `CNC[C@H]1Oc2c(NC(=O)C3CCCCC3)cccc2C(=O)N([C@H](C)CO)C[C@@H]1C`, the inhibition is 12.4% (inactive).
For `Cc1nnc(NC(=O)CCC(=O)N2CCC(C)CC2)s1`, the inhibition is 8.8% (inactive).
The result for `Cc1cccc(NC(=O)c2nc(S(=O)(=O)Cc3ccccc3)ncc2Cl)c1` reads 89.1% (active); that for `COc1cccc2c1C(=O)c1c(O)c3c(c(O)c1C2=O)CC(O)(C(C)=NNC(=O)c1ccc(Cl)c(Cl)c1)CC3OC1CC(N)C(O)C(C)O1` (centres undefined), 81.2% (active).
The result for `COc1ccc(C(C(=O)NCc2ccccc2)N(Cc2cccs2)C(=O)c2cnccn2)cc1` (centres undefined) reads -3.9% (inactive).
